Data from the OligoGym collection.
Note: reference of the scale not given here.

These sequences were tested against NEUROD6 (assay: pooled miR-30 sensor sort-seq; sequence = guide strand). Conditions: shRNA.
TTAAGTTGTCCAGAGCGTCGTT was tested, and the sensor-assay potency score (higher = more potent) was -0.144. In the case of TGTCTCCTGAACTTGACCCTTT, the sensor-assay potency score (higher = more potent) is reported as -0.00785. Sequence AATAGTTGAAACACACTTCAGA has a sensor-assay potency score (higher = more potent) of -0.228. TTTAATTCATCTTGCATTGTGA gave a sensor-assay potency score (higher = more potent) of -0.0595. In the case of TTTTCATCTTCCTCTTCCCTGT, the sensor-assay potency score (higher = more potent) is reported as -0.025. For TTTGTCTTAATTAGACAGGGGA, the sensor-assay potency score (higher = more potent) was -0.0326.

The sequences below were run against NF1 in the same assay as above. Conditions: shRNA.
In the case of TTTGTAGATAGGTAGCACCATA, the sensor-assay potency score (higher = more potent) is reported as -1.19. TACTAAGAAAGTAACAACGTGG was tested, and the sensor-assay potency score (higher = more potent) was 0.245. TAAAATAGCAATATCATCCCAC was tested, and the sensor-assay potency score (higher = more potent) was 0.315. In the case of TTGTAGGACAATCAGATGCTAT, the sensor-assay potency score (higher = more potent) is reported as -0.838. TAGAAGGAATATCACATCCTAC was tested, and the sensor-assay potency score (higher = more potent) was -0.685. In the case of TAGCAGTAACTCTTTGTCGTTT, the sensor-assay potency score (higher = more potent) is reported as -0.737. With TATTCTACCATCTTATTCCTAA the sensor-assay potency score (higher = more potent) was -0.177. Sequence TTTGCTTTGAAAACGGTCCTGC has a sensor-assay potency score (higher = more potent) of 0.844. Work on TATTACTGTAGCTTCTATCAGA yielded a sensor-assay potency score (higher = more potent) of -0.358. TAACTGATGAAGAACCAGCAGA gave a sensor-assay potency score (higher = more potent) of -0.956.

These sequences were tested against NFE2L1 in the same assay as above. Conditions: shRNA.
In the case of TTAGCAGCTTTGAATATTGGGC, the sensor-assay potency score (higher = more potent) is reported as -0.506. TAAGTATCCACGTCCACCCGTA was tested, and the sensor-assay potency score (higher = more potent) was 0.169. For TTCCTGTACACTGACCCGCAGT, the sensor-assay potency score (higher = more potent) was -0.906. Work on TCGTCCGTTCTCATCTCGCAGC yielded a sensor-assay potency score (higher = more potent) of -1.23. Work on TAATTGTCCAGGTCTATGCTCT yielded a sensor-assay potency score (higher = more potent) of -0.487. TTTCGCTTTCTCGCACCCCGTT gave a sensor-assay potency score (higher = more potent) of -0.883. Sequence TAAGTCTCCACTGACTGGGGGG has a sensor-assay potency score (higher = more potent) of -0.685. Sequence TTGATGATTTTGTCATTGGTGA has a sensor-assay potency score (higher = more potent) of -0.465. Work on TTACTCAACACAAGCATTCTAG yielded a sensor-assay potency score (higher = more potent) of 0.0111. With TTATGCTGGAAATGTCTGCTGG the sensor-assay potency score (higher = more potent) was -0.294. TTGTCCAGGTCTATGCTCTTGG gave a sensor-assay potency score (higher = more potent) of -0.582. In the case of TTGAATATTGGGCATCTCCTTT, the sensor-assay potency score (higher = more potent) is reported as -0.276.

The sequences below were run against NFYC in the same assay as above. Conditions: shRNA.
AAATATTGCATCTTTCTGCTGG gave a sensor-assay potency score (higher = more potent) of 0.522. Sequence TTGCTGGATCTGGTAGAGCTGC has a sensor-assay potency score (higher = more potent) of -1.31. TAGCATTGGACACACACTCAAC gave a sensor-assay potency score (higher = more potent) of -0.948. For TAAGCGGATATACTGCAGCTGG, the sensor-assay potency score (higher = more potent) was -0.727. For TTATCTTCTGTGTGAATCCAGG, the sensor-assay potency score (higher = more potent) was -0.977. For TAGAGCTGCTGTCCATCTGTGA, the sensor-assay potency score (higher = more potent) was -0.297. In the case of TTGAGTGCCTGATACAGGCTGG, the sensor-assay potency score (higher = more potent) is reported as -0.146. TAATCTTCTTAATACGAGCCAG gave a sensor-assay potency score (higher = more potent) of -0.951. Work on TATTGCATCTTTCTGCTGGAGA yielded a sensor-assay potency score (higher = more potent) of -0.521. Work on TCTTGGAACAATATCGATGAGA yielded a sensor-assay potency score (higher = more potent) of -0.931. For TGTGTTAGTGATGATCTGCTGC, the sensor-assay potency score (higher = more potent) was 0.227. In the case of ATCTCTTGGAACAATATCGATG, the sensor-assay potency score (higher = more potent) is reported as -1.33.
